# Data as given in PubChem BioAssay (NCI).
# The panel holds about 79,000 compounds, 15% with a hit somewhere; the sample as a whole holds those more often. A number with no mark means an inactive call. Calls of active or inactive are those of the source. Cut-off read from the data, not from the text of the source: active = growth inhibition above about 70%; inactive = the rest.
# Key:
# [1] = NCI Yeast Anticancer Drug Screen. Data for the mec2-1 strain (AID 157); settings: S. cerevisiae mec2-1 strain, stronger effect = higher value
# In short: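 Growth inhibition is read against vehicle-treated controls after compound exposure of the mec2-1 yeast strain, which is defective in DNA damage repair or cell cycle control.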
# [2] = NCI Yeast Anticancer Drug Screen. Data for the sgs1 mgt1 strain (AID 161);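 note: 0% = growth of cultures given vehicle only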; settings: S. cerevisiae sgs1 mgt1 strain, stronger effect = higher value
# In short: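 This yeast growth screen uses a strain with defined DNA-repair lesions; compound-treated growth is compared with vehicle-treated growth.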
# [3] = NCI Yeast Anticancer Drug Screen. Data for the CLN2oe strain (AID 163);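 note: 0% = growth of vehicle-only control cultures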; settings: S. cerevisiae CLN2oe strain, stronger effect = higher value
# In short: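 Compound-treated yeast; growth vs vehicle ctrl = % inhibition. Genetically altered strain (cell-cycle control).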
# [4] = NCI Yeast Anticancer Drug Screen. Data for the cln2 rad14 strain (AID 165);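 note: 0% = growth equal to vehicle treated cultures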; settings: S. cerevisiae cln2 rad14 strain, stronger effect = higher value
# In short: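 Growth inhibition, relative to vehicle-treated controls, is the read-out. The test organism is a yeast strain with defined genetic alterations, cln2 rad14.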
# [5] = NCI Yeast Anticancer Drug Screen. Data for the bub3 strain (AID 167); settings: S. cerevisiae bub3 mutant strain, stronger effect = higher value
# In short: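 Mutant yeast screening strain plus compound; vehicle-treated cultures serve as the 0% inhibition reference.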
# [6] = NCI Yeast Anticancer Drug Screen. Data for the wt2 strain (AID 169); settings: S. cerevisiae wt2 strain growth inhibition, stronger effect = higher value
# In short: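 Compound exposure of yeast; growth compared with vehicle controls; inhibition reported.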
# [7] = NCI Yeast Anticancer Drug Screen. Data for the mlh1 strain (AID 171);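 note: 0% = growth of vehicle-treated control cultures of the same strain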; settings: S. cerevisiae mlh1 strain growth inhibition, stronger effect = higher value
# In short: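 Compounds are applied to a genetically altered yeast strain, and its growth is compared with that of vehicle-treated cultures to give percent inhibition.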
# [8] = NCI Yeast Anticancer Drug Screen. Data for the sgs1 strain (AID 173);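 note: 0% = growth of vehicle-only control cultures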; settings: S. cerevisiae sgs1 mutant, stronger effect = higher value
# In short: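 Compounds applied to genetically altered yeast; growth compared with vehicle-treated cultures to give % inhibition.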
# [9] = NCI Yeast Anticancer Drug Screen. Data for the mlh1 rad18 strain (AID 175); settings: S. cerevisiae mlh1 rad18 strain growth inhibition, stronger effect = higher value
# In short: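 Cells of a genetically altered yeast strain, deficient in DNA damage repair, were treated with compound. Their growth was then compared with that of vehicle-treated cultures to give inhibition.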
# [10] = NCI Yeast Anticancer Drug Screen. Data for the rad18 strain (AID 177); settings: S. cerevisiae rad18 mutant growth inhibition, stronger effect = higher value
# In short: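 Compounds are applied to a repair-deficient yeast strain, and growth is compared with that of vehicle-treated cultures to give percent inhibition.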
# [11] = NCI Yeast Anticancer Drug Screen. Data for the wt1 strain (AID 149);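 note: 0% = growth of vehicle-treated wt1 cultures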; settings: S. cerevisiae wt1 strain (SPY 50644) growth inhibition, stronger effect = higher value
# In short: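 Each compound is tested on wt1 yeast and the loss of growth versus vehicle gives the inhibition value.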
# [12] = NCI Yeast Anticancer Drug Screen. Data for the rad50EPP+ strain (AID 151);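 note: 0% = growth of vehicle-treated control cultures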; settings: S. cerevisiae rad50 mutant strain, stronger effect = higher value
# In short: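 rad50EPP+ yeast treated with test compounds. Readout: growth vs vehicle control.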
# [13] = NCI Yeast Anticancer Drug Screen. Data for the mgt1 strain (AID 153); settings: S. cerevisiae mgt1 mutant growth inhibition, stronger effect = higher value
# In short: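 Growth inhibition relative to vehicle controls was scored for the mgt1 yeast strain after compound exposure.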
# [14] = NCI Yeast Anticancer Drug Screen. Data for the rad50 strain (AID 155);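 note: 0% = growth of vehicle-only cultures of the same strain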; settings: S. cerevisiae rad50 strain growth inhibition, stronger effect = higher value
# In short: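 Vehicle-treated cultures provide the reference for the growth inhibition reported for compound-exposed, repair-deficient yeast.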
# [15] = NCI Yeast Anticancer Drug Screen. Data for the rad14 strain (AID 159);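 note: 0% = growth of vehicle-treated control cultures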; settings: S. cerevisiae rad14 strain growth inhibition, stronger effect = higher value
# In short: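 Inhibition of growth is reported for a repair-deficient yeast mutant following compound treatment, calculated relative to cultures that received vehicle.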
# [16] = at 5.0 µM (retest, dose inferred, filed as 0.5)
# [17] = at 50.0 µM (retest, dose inferred, filed as 5.0)
structure (smiles),measurement,setting,value
Nc1ccc2cc(Br)c3ccccc3c2c1,growth inhibition,[1]; at 100.0 µM,6%
same,growth inhibition,[2]; [16],13%
same,growth inhibition,[2]; [17],50%
same,growth inhibition,[2]; at 50.0 µM,88.5% (active)
same,growth inhibition,[3]; at 1.2 µM,-2%
same,growth inhibition,[3]; at 3.7 µM,-19%
same,growth inhibition,[3]; at 11.0 µM,-1%
same,growth inhibition,[3]; at 33.0 µM,-4%
same,growth inhibition,[3]; at 100.0 µM,-16%
same,growth inhibition,[4]; [16],15%
same,growth inhibition,[4]; [17],18%
same,growth inhibition,[4]; at 50.0 µM,40.1%
same,growth inhibition,[5]; at 1.2 µM,0%
same,growth inhibition,[5]; at 3.7 µM,2%
same,growth inhibition,[5]; [16],10%
same,growth inhibition,[5]; at 11.0 µM,2%
same,growth inhibition,[5]; at 33.0 µM,-1%
same,growth inhibition,[5]; [17],31%
same,growth inhibition,[5]; at 50.0 µM,71.5% (active)
same,growth inhibition,[5]; at 100.0 µM,-6%
same,growth inhibition,[6]; at 1.2 µM,-1%
same,growth inhibition,[6]; at 3.7 µM,0%
same,growth inhibition,[6]; at 11.0 µM,-3%
same,growth inhibition,[6]; at 33.0 µM,2%
same,growth inhibition,[6]; at 100.0 µM,80% (active)
same,growth inhibition,[7]; at 1.2 µM,-1%
same,growth inhibition,[7]; at 3.7 µM,-1%
same,growth inhibition,[7]; at 11.0 µM,-1%
same,growth inhibition,[7]; at 33.0 µM,1%
same,growth inhibition,[7]; at 100.0 µM,2%
same,growth inhibition,[8]; at 1.2 µM,-2%
same,growth inhibition,[8]; at 3.7 µM,-2%
same,growth inhibition,[8]; at 11.0 µM,-1%
same,growth inhibition,[8]; at 33.0 µM,4%
same,growth inhibition,[8]; at 100.0 µM,9%
same,growth inhibition,[9]; [16],28%
same,growth inhibition,[9]; [17],65%
same,growth inhibition,[9]; at 50.0 µM,90.3% (active)
same,growth inhibition,[10]; at 1.2 µM,-3%
same,growth inhibition,[10]; at 3.7 µM,-2%
same,growth inhibition,[10]; at 11.0 µM,-4%
same,growth inhibition,[10]; at 33.0 µM,-1%
same,growth inhibition,[10]; at 100.0 µM,-5%
Cc1ccc2oc(-c3cccc(N)c3)nc2c1,growth inhibition,[11]; at 1.2 µM,0%
same,growth inhibition,[11]; at 3.7 µM,-4%
same,growth inhibition,[11]; at 11.0 µM,2%
same,growth inhibition,[11]; at 33.0 µM,0%
same,growth inhibition,[11]; at 100.0 µM,5%
same,growth inhibition,[12]; at 1.2 µM,1%
same,growth inhibition,[12]; at 3.7 µM,2%
same,growth inhibition,[12]; at 11.0 µM,10%
same,growth inhibition,[12]; at 33.0 µM,23%
same,growth inhibition,[12]; at 100.0 µM,36%
same,growth inhibition,[13]; at 1.2 µM,-6%
same,growth inhibition,[13]; at 3.7 µM,-13%
same,growth inhibition,[13]; at 11.0 µM,-4%
same,growth inhibition,[13]; at 33.0 µM,6%
same,growth inhibition,[13]; at 100.0 µM,24%
same,growth inhibition,[14]; at 1.2 µM,-3%
same,growth inhibition,[14]; at 3.7 µM,4%
same,growth inhibition,[14]; [16],-7%
same,growth inhibition,[14]; at 11.0 µM,1%
same,growth inhibition,[14]; at 33.0 µM,12%
same,growth inhibition,[14]; [17],10%
same,growth inhibition,[14]; at 50.0 µM,17.4%
same,growth inhibition,[14]; at 100.0 µM,29%
same,growth inhibition,[1]; at 1.2 µM,-2%
same,growth inhibition,[1]; at 3.7 µM,-3%
same,growth inhibition,[1]; [16],-10%
same,growth inhibition,[1]; at 11.0 µM,3%
same,growth inhibition,[1]; at 33.0 µM,3%
same,growth inhibition,[1]; [17],13%
same,growth inhibition,[1]; at 50.0 µM,3.95%
same,growth inhibition,[1]; at 100.0 µM,8%
same,growth inhibition,[3]; at 1.2 µM,-5%
same,growth inhibition,[3]; at 3.7 µM,-6%
same,growth inhibition,[3]; at 11.0 µM,-4%
same,growth inhibition,[3]; at 33.0 µM,6%
same,growth inhibition,[3]; at 100.0 µM,15%
same,growth inhibition,[4]; [16],-42%
same,growth inhibition,[4]; [17],-2%
same,growth inhibition,[4]; at 50.0 µM,27.5%
same,growth inhibition,[5]; at 1.2 µM,-6%
same,growth inhibition,[5]; at 3.7 µM,-3%
same,growth inhibition,[5]; [16],9%
same,growth inhibition,[5]; at 11.0 µM,9%
same,growth inhibition,[5]; at 33.0 µM,23%
same,growth inhibition,[5]; [17],36%
same,growth inhibition,[5]; at 50.0 µM,23.4%
same,growth inhibition,[5]; at 100.0 µM,35%
same,growth inhibition,[7]; at 1.2 µM,-4%
same,growth inhibition,[7]; at 3.7 µM,6%
same,growth inhibition,[7]; at 11.0 µM,-2%
same,growth inhibition,[7]; at 33.0 µM,2%
same,growth inhibition,[7]; at 100.0 µM,21%
same,growth inhibition,[8]; at 1.2 µM,-1%
same,growth inhibition,[8]; at 3.7 µM,0%
same,growth inhibition,[8]; at 11.0 µM,2%
same,growth inhibition,[8]; at 33.0 µM,5%
same,growth inhibition,[8]; at 100.0 µM,10%
same,growth inhibition,[9]; [16],-7%
same,growth inhibition,[9]; [17],28%
same,growth inhibition,[9]; at 50.0 µM,-6%
same,growth inhibition,[10]; at 1.2 µM,-2%
same,growth inhibition,[10]; at 3.7 µM,-4%
same,growth inhibition,[10]; at 11.0 µM,3%
same,growth inhibition,[10]; at 33.0 µM,17%
same,growth inhibition,[10]; at 100.0 µM,53%
CCC1SC(=S)N(c2ccc(Cl)cc2)C1=O (stereo not drawn),growth inhibition,[11]; at 1.2 µM,-2%
same,growth inhibition,[11]; at 3.7 µM,-2%
same,growth inhibition,[11]; at 11.0 µM,10%
same,growth inhibition,[11]; at 33.0 µM,23%
same,growth inhibition,[11]; at 100.0 µM,78% (active)
same,growth inhibition,[12]; at 1.2 µM,-5%
same,growth inhibition,[12]; at 3.7 µM,21%
same,growth inhibition,[12]; at 11.0 µM,42%
same,growth inhibition,[12]; at 33.0 µM,96% (active)
same,growth inhibition,[12]; at 100.0 µM,98% (active)
same,growth inhibition,[14]; at 1.2 µM,-17%
same,growth inhibition,[14]; at 3.7 µM,-19%
same,growth inhibition,[14]; [16],8%
same,growth inhibition,[14]; at 11.0 µM,6%
same,growth inhibition,[14]; at 33.0 µM,84% (active)
same,growth inhibition,[14]; [17],35%
same,growth inhibition,[14]; at 50.0 µM,45%
same,growth inhibition,[14]; at 100.0 µM,96% (active)
same,growth inhibition,[1]; at 1.2 µM,-3%
same,growth inhibition,[1]; at 3.7 µM,-5%
same,growth inhibition,[1]; [16],1%
same,growth inhibition,[1]; at 11.0 µM,-6%
same,growth inhibition,[1]; at 33.0 µM,-9%
same,growth inhibition,[1]; [17],43%
same,growth inhibition,[1]; at 50.0 µM,26.7%
same,growth inhibition,[1]; at 100.0 µM,16%
same,growth inhibition,[15]; at 1.2 µM,4%
same,growth inhibition,[15]; at 3.7 µM,1%
same,growth inhibition,[15]; at 11.0 µM,12%
same,growth inhibition,[15]; at 33.0 µM,26%
same,growth inhibition,[15]; at 100.0 µM,75% (active)
same,growth inhibition,[2]; [16],4%
same,growth inhibition,[2]; [17],68%
same,growth inhibition,[2]; at 50.0 µM,66%
same,growth inhibition,[3]; at 1.2 µM,-9%
same,growth inhibition,[3]; at 3.7 µM,-10%
same,growth inhibition,[3]; at 11.0 µM,-16%
same,growth inhibition,[3]; at 33.0 µM,-20%
same,growth inhibition,[3]; at 100.0 µM,75% (active)
same,growth inhibition,[4]; [16],-3%
same,growth inhibition,[4]; [17],-4%
same,growth inhibition,[4]; at 50.0 µM,-11.6%
same,growth inhibition,[5]; at 1.2 µM,-11%
same,growth inhibition,[5]; at 3.7 µM,-10%
same,growth inhibition,[5]; [16],-6%
same,growth inhibition,[5]; at 11.0 µM,-13%
same,growth inhibition,[5]; at 33.0 µM,22%
same,growth inhibition,[5]; [17],44%
same,growth inhibition,[5]; at 50.0 µM,6.05%
same,growth inhibition,[5]; at 100.0 µM,97% (active)
same,growth inhibition,[6]; at 1.2 µM,-5%
same,growth inhibition,[6]; at 3.7 µM,1%
same,growth inhibition,[6]; at 11.0 µM,20%
same,growth inhibition,[6]; at 33.0 µM,65%
same,growth inhibition,[6]; at 100.0 µM,92% (active)
same,growth inhibition,[7]; at 1.2 µM,-14%
same,growth inhibition,[7]; at 3.7 µM,-10%
same,growth inhibition,[7]; at 11.0 µM,-10%
same,growth inhibition,[7]; at 33.0 µM,48%
same,growth inhibition,[7]; at 100.0 µM,97% (active)
